Results taken from PubChem BioAssay (Tox21).
“And” between values parts separate entries of the source, which are not always exact repeats. Equal values may be shown once. Inconclusive results are not listed. Entries that show only a call come without a potency. A structure can be active in one record and inactive in another. The source made the active and inactive calls. Unless noted, the call rests on the fitted dose curve; in most records, active means well fitted curve in the direction sought with a large enough effect in the repeat runs; inconclusive means weak or mixed curves; inactive means no such curve, though single readings can be large; an effect the other way counts as inactive or inconclusive.

Legend:
[1] = qHTS assay for identifying genotoxic compounds that show differential cytotoxicity against isogenic chicken DT40 cell lines with known DNA damage response pathways - Rev3 mutant cell line (AID 743014); further: nearly all actives have a fitted effect of over 55% in size; further: potency means the concentration at half of the fitted maximal effect
[2] = qHTS assay to identify small molecule antagonists of the androgen receptor (AR) signaling pathway - cell viability counter screen (AID 743033; further: nearly all actives have a fitted effect of over 45% in size)
[3] = biological target: Estrogen receptor (Homo sapiens) (UniProt P03372); test: qHTS assay to identify small molecule antagonists of the estrogen receptor alpha (ER-alpha) signaling pathway (AID 743069; active means well fitted curve in the direction sought with a large enough effect in the signal ratio in the repeat runs, not every such curve was filed as active; the % refers to the signal ratio)
Sequence of Estrogen receptor (Homo sapiens) (P03372 whole entry, looked up): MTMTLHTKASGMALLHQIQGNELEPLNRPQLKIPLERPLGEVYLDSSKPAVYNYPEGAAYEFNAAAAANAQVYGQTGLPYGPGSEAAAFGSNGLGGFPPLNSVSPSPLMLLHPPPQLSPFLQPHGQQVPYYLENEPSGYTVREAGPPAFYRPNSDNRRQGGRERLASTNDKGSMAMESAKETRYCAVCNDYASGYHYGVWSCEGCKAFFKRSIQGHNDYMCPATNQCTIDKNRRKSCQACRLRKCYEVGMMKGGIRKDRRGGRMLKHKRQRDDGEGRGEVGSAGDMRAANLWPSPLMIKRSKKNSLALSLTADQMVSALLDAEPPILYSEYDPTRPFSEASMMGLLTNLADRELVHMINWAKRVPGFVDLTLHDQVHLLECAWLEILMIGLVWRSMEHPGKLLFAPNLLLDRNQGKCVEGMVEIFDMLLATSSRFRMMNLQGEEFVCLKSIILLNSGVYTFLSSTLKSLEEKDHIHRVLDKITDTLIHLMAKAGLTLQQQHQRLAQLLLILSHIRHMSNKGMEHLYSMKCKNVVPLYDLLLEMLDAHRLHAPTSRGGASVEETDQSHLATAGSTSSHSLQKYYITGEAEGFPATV
Procedure, shortened: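 Beta-lactamase FRET fluorescence is read after 2 hr at room temperature with LiveBLAzer B/G substrate. Before that, ER-alpha-bla HEK293 cells sit 4 hr after plating, then receive compound plus 17beta-estradiol and incubate 18 hr at 37C.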

[4] = qHTS assay to identify small molecule antagonists of the estrogen receptor alpha (ER-alpha) signaling pathway - cell viability counter screen (AID 743074; calls by dose curve;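 further: HEK293 cells carrying ER-alpha-UAS-bla reporter stimulated with 17beta-estradiol; nearly all actives have a fitted effect of over 45% in size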; further: potency means the concentration at half of the fitted maximal effect)
[5] = biological target: Estrogen receptor (Homo sapiens) (UniProt P03372); test: qHTS assay to identify small molecule agonists of the estrogen receptor alpha (ER-alpha) signaling pathway (AID 743075; calls by dose curve;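 further: HEK293 GripTite cells with ER-alpha and UAS-driven beta-lactamase reporter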)
[6] = biological target: Estrogen receptor (Homo sapiens) (UniProt P03372); test: qHTS assay to identify small molecule agonists of the estrogen receptor alpha (ER-alpha) signaling pathway using the BG1 cell line (AID 743079); further: nearly all actives have a fitted effect of over 20% in size
[7] = qHTS assay to identify small molecule antagonists of the estrogen receptor alpha (ER-alpha) signaling pathway using the BG1 cell line (AID 743080; calls by dose curve; further: series mostly up to about 70 µM; nearly all actives have a fitted effect of over 25% in size)
Procedure, shortened: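 Antagonist mode: compounds in DMSO were pinned onto BG1-Luc-4E2 cells alongside 17beta-estradiol agonist, incubated 21.5 h, and ERE-driven luciferase measured with ONE-Glo. Cytotoxicity was multiplexed using CellTiter-Fluor fluorescence.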

[8] = qHTS assay to identify small molecule antagonists of the estrogen receptor alpha (ER-alpha) signaling pathway using the BG1 cell line - cell viability counter screen (AID 743081);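 further: compound given together with 17beta-estradiol as the ER stimulus; nearly all actives have a fitted effect of over 45% in size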; further: potency means the concentration at half of the fitted maximal effect
Aromatase (Homo sapiens) = Aromatase (Homo sapiens) (UniProt P11511); test: qHTS assay to identify aromatase inhibitors (AID 743083); further: series mostly up to about 70 µM; nearly all actives have a fitted effect of over 55% in size
Sequence of Aromatase (Homo sapiens) (P11511 whole entry, looked up): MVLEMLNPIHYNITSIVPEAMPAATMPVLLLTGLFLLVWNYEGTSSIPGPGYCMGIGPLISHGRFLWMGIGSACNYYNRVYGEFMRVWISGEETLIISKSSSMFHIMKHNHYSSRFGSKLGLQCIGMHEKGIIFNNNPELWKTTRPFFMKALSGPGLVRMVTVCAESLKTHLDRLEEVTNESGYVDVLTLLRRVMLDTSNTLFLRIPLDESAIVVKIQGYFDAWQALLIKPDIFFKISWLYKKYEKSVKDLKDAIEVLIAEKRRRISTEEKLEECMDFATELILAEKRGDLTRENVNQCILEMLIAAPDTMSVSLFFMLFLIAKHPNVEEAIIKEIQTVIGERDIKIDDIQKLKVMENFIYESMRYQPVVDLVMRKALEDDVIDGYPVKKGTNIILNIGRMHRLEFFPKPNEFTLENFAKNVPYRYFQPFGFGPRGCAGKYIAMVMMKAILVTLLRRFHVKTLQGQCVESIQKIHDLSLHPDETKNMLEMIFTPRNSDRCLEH

[9] = qHTS assay to identify small molecule antagonists of the androgen receptor (AR) signaling pathway using the MDA cell line - cell viability counter screen (AID 743041; further: nearly all actives have a fitted effect of over 45% in size)
Procedure, shortened: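 Cytotoxicity counter screen: MDA-kb2 AR-luc cells, compound + R1881, 16 h, 37C, 0% CO2; CellTiter-Fluor added at 15.5 h, fluorescence read after 30 min.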

[10] = qHTS assay to identify small molecule antagonists of the thyroid receptor (TR) signaling pathway - cell viability counter screen (AID 743064); further: nearly all actives have a fitted effect of over 50% in size; further: potency means the concentration at half of the fitted maximal effect
Procedure, shortened: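 Viability of T3-stimulated (1 nM final) GH3.TRE-Luc cells is measured by CellTiter-Fluor fluorescence after 23.5 h compound exposure at 37 °C plus 30 min reagent incubation.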

[11] = test system: thyroid hormone receptor (rat, GH3 cells); test: qHTS assay to identify small molecule agonists of the thyroid receptor (TR) signaling pathway (AID 743066; calls by dose curve)
[12] = qHTS assay for identifying genotoxic compounds that show differential cytotoxicity against isogenic chicken DT40 cell lines with known DNA damage response pathways - wild type cell line (AID 743012); further: nearly all actives have a fitted effect of over 60% in size; further: potency means the concentration at half of the fitted maximal effect
Procedure, shortened: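 Luminescent ATP viability signal (CellTiter-Glo, 30 min RT) recorded after wild type DT40 cells were incubated with compounds for 40 h at 37 C/5% CO2.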

[13] = qHTS assay for identifying genotoxic compounds that show differential cytotoxicity against isogenic chicken DT40 cell lines with known DNA damage response pathways - Rad54/Ku70 mutant cell line (AID 743015); further: nearly all actives have a fitted effect of over 60% in size; further: potency means the concentration at half of the fitted maximal effect
[14] = qHTS assay to identify small molecule antagonists of the thyroid receptor (TR) signaling pathway (AID 743065); further: nearly all actives have a fitted effect of over 55% in size; further: potency means the concentration at half of the fitted maximal effect
Procedure, shortened: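 GH3.TRE-Luc rat pituitary cells (two TREs driving luciferase) were dosed with compound, then stimulated with 1 nM T3 (final) for 23.5 h at 37 C. ONE-Glo luminescence was the read-out, with CellTiter-Fluor fluorescence as the cytotoxicity counter-screen.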

[15] = biological target: Androgen receptor (Homo sapiens) (UniProt P10275); test: qHTS assay to identify small molecule antagonists of the androgen receptor (AR) signaling pathway (AID 743035; active means well fitted inhibition curve with a large enough effect in the signal ratio in the repeat runs, not every such curve was filed as active; the % refers to the signal ratio)
Sequence of Androgen receptor (Homo sapiens) (P10275 whole entry, looked up): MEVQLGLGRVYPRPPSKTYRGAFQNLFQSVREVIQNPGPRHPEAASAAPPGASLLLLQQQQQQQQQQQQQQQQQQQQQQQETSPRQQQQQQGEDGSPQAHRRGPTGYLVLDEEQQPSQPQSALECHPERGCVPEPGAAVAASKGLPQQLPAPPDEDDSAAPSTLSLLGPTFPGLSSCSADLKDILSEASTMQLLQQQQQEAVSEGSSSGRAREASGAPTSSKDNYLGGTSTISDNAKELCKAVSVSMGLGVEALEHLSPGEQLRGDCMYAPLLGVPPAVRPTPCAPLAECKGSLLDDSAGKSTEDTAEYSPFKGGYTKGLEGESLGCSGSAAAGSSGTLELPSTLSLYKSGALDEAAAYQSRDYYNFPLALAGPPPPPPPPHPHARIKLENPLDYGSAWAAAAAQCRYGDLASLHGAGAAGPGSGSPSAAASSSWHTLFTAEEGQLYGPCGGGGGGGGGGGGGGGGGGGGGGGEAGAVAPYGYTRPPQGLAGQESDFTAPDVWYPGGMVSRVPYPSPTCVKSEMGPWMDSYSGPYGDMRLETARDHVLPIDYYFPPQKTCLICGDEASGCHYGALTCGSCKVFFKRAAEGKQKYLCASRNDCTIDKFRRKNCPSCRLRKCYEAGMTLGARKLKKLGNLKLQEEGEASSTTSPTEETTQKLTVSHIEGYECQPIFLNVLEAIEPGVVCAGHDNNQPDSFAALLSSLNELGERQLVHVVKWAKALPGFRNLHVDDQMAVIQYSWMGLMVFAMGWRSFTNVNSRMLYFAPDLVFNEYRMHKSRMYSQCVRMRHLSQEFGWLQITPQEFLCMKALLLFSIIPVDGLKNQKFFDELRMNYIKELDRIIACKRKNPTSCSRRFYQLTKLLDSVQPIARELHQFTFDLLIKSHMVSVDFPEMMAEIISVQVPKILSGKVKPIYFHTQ
Procedure, shortened: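 Quantitative HTS of the Tox21 10K library used HEK293 AR-UAS-bla cells stimulated with R1881 alongside compound for 16 h at 37C, followed by beta-lactamase FRET detection (LiveBLAzer B/G, 2 h, RT).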

[16] = biological target: Androgen receptor (Homo sapiens) (UniProt P10275); test: qHTS assay to identify small molecule agonists of the androgen receptor (AR) signaling pathway (AID 743036; active means well fitted activation curve with a large enough effect in the signal ratio in the repeat runs, with a control signal flat, not every such curve was filed as active; the % refers to the signal ratio)
Procedure, shortened: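 Screening used 2,000 AR-bla HEK293 cells per well, treated 16 h at 37C with test compounds in DMSO alongside positive and DMSO-only controls; beta-lactamase activity was then read by LiveBLAzer B/G FRET fluorescence after 2 h at room temperature.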

[17] = biological target: Androgen receptor (Homo sapiens) (UniProt P10275); test: qHTS assay to identify small molecule agonists of the androgen receptor (AR) signaling pathway using the MDA cell line (AID 743040; further: nearly all actives have a fitted effect of over 20% in size)
Procedure, shortened: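 Luciferase read-out, ONE-Glo, 30 min RT. Cells: MDA-kb2 AR-luc, MMTV promoter with AR and GR response elements. Compound exposure 16 h, 37C, 0% CO2, after 5 h pre-incubation. qHTS agonist mode.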

[18] = biological target: Androgen receptor (Homo sapiens) (UniProt P10275); test: qHTS assay to identify small molecule antagonists of the androgen receptor (AR) signaling pathway using the MDA cell line (AID 743042; further: nearly all actives have a fitted effect of over 55% in size)
Procedure, shortened: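 MDA-kb2 breast carcinoma cells carrying MMTV-luciferase (AR/GR responsive) were co-treated with compounds and the agonist R1881 for 16 h at 37C. Inhibition read as ONE-Glo luminescence; CellTiter-Fluor fluorescence measured in parallel for cytotoxicity.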

SMILES	Potency [1]	outcome [2]	Potency [3]	Potency [4]	outcome [5]	Potency [6]	outcome [7]	Potency [8]	Potency (Aromatase (Homo sapiens))	Potency [9]	Potency [10]	outcome [11]	Potency [12]	Potency [13]	Potency [14]	Potency [15]	outcome [16]	Potency [17]	outcome [18]
O=C(C(Cl)Cl)N1CCOC12CCCCC2	6.86 µM (active)	inactive	inactive	inactive	inactive	inactive	inactive	inactive	inactive										
CCOC(=O)CS				inactive				inactive	inactive	inactive	inactive	inactive							
CC/C=C\CCOC(=O)C(C)C		inactive	inactive	inactive	inactive	inactive	inactive	inactive	inactive	inactive	inactive	inactive	inactive	inactive	inactive				
CC(C)Nc1nc(N)nc(Cl)n1	inactive	inactive		inactive				inactive	inactive	inactive		inactive		inactive	inactive				
COc1ccc2nc(NC(=O)Nc3ccccc3)sc2c1	26.6 µM (active)	inactive		inactive				inactive	inactive	inactive	inactive	inactive	18.8 µM (active)	16.8 µM (active)					
CC1(C)C(=O)N(Cl)C(=O)N1Br	inactive	inactive		inactive				inactive	inactive	inactive	inactive	inactive	inactive		inactive				
CN(CCCN1c2ccccc2CCc2ccccc21)CC(=O)c1ccc(Cl)cc1	13.3 µM (active)		inactive	inactive	inactive	inactive	inactive	inactive	inactive		11.9 µM (active)		9.44 µM (active)	13.3 µM (active)	26.6 µM (active)				
CCOC(=O)c1ccccc1O		inactive		inactive				inactive	inactive	inactive	inactive	inactive	inactive	inactive	inactive				
O=[N+]([O-])c1nccn1CO[C@@H](CO)[C@H](O)CO	inactive	inactive						inactive	inactive	inactive	inactive	inactive	inactive	inactive	inactive				
CCN(O)CC	inactive	inactive		inactive				inactive	inactive	inactive	inactive	inactive	inactive	inactive	inactive				
CC(C)NCC(O)COc1ccc(CCOCC2CC2)cc1 (stereo not drawn)		inactive		inactive				inactive	inactive	inactive	inactive	inactive	29.8 µM (active)	29.8 µM (active)					
Nc1ccc(Oc2ccc(N)c(N)c2)cc1	7.7 µM (active)	inactive		inactive	inactive			inactive				inactive	15.4 µM (active)	13.7 µM (active)					
CCOC(=O)COc1ccc2c(c1)CC(NCC(O)c1cccc(Cl)c1)CC2 (stereo not drawn)	54.9 µM (active)		inactive		inactive	inactive		inactive		inactive	27.5 µM (active)		54.9 µM (active)		48.9 µM (active)				
Cc1c(-c2ccccc2)oc2c(C(=O)OCCN3CCCCC3)cccc2c1=O	inactive	inactive	inactive	inactive	inactive	inactive	inactive	inactive		inactive	inactive	inactive	inactive		inactive				
COc1ccccc1N1CCN(CCCNc2cc(=O)n(C)c(=O)n2C)CC1	inactive	inactive	inactive	inactive	inactive	inactive	inactive	inactive	inactive	inactive	inactive		inactive						
CC(=O)OC(C)OC(C)=O	70.7 µM (active)	inactive		inactive				inactive	inactive	inactive	inactive	inactive	inactive		inactive	inactive	inactive	inactive	inactive
CN1CCN(c2c(F)cc3c(=O)c(C(=O)O)cn(CCF)c3c2F)CC1		inactive	inactive	inactive	inactive		inactive		inactive	inactive	inactive	inactive			inactive				
C[C@]12C(=O)OC(=O)[C@H]1[C@H]1C=C[C@@H]2C1	inactive	inactive	inactive	inactive	inactive		inactive	inactive	inactive	inactive	inactive	inactive	inactive		inactive				
CCC(=O)c1ccc2c(c1)N(CCCN(C)C)c1ccccc1S2				inactive							7.5 µM (active)		4.73 µM (active)	7.5 µM (active)	7.5 µM (active)		inactive	inactive	
CCN(CC)CCOc1ccc(Cc2ccccc2)cc1		inactive		26.8 µM (active)				29.8 µM (active)	inactive		11.9 µM (active)		0.473 µM (active)	0.376 µM (active)	10.6 µM (active)				
CCN1CC(CCN2CCOCC2)C(c2ccccc2)(c2ccccc2)C1=O (stereo not drawn)		inactive		inactive				inactive	inactive	inactive	inactive	inactive	inactive	inactive	inactive				
Cc1cc(NS(=O)(=O)c2ccc(N)cc2)nc(C)n1		inactive	inactive	inactive	inactive	inactive	inactive	inactive	inactive	inactive	inactive	inactive	inactive		inactive				
C=CC(C)(O)CC/C=C(\C)CCC=C(C)C (stereo not drawn)	inactive and 4.33 µM (active)	inactive		inactive				inactive	inactive	inactive	inactive	inactive	inactive	inactive	inactive				
